DT40 TDP1 no CPT = qHTS for Inhibitors of human tyrosyl-DNA phosphodiesterase 1 (TDP1): qHTS in cells in absence of CPT; actives 15% (n = 420,000); DT40 Tdp1-/- hTDP1 cells, no CPT, ATP luminescence, 48 h; Potency, µM (titrated, usually from 46.2 µM), actives largely listed as inhibitors; AID 686978, 2013; also: nearly all actives have a fitted effect of over 55% in size
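Stably hTDP1-transfected Tdp1-null chicken DT40 cells were treated with library compounds minus camptothecin and grown for at least 48 hr at 37 °C, after which cellular ATP was quantified by luminescence.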
TGFb inhibitor = TGF-b pathway inhibition. HepG2 CAGA-GFP TGF-b/SMAD3 reporter, GFP fluorescence, 18 h; TGF-beta stimulated, 500 pg/mL final. Potency, µM (highest dose often 46.1 µM), hits mostly inhibitors. actives 1.2% (n = 410,000). AID 588855; also: nearly all actives have a fitted effect of over 65% in size
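TGF-beta reporter screen: HEPG2 CAGA-GFP, 1% FBS, 500 pg/mL TGF-beta final, 18 h; per-cell GFP summed per well; curves fitted and categorized by class.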
TDP1 cell CPT = DT40-hTDP1 cell growth loss with CPT; chicken DT40 Tdp1-/-;hTDP1 cells + 20 nM CPT, ATP luminescence, 48 h; Potency, µM (doses to about 46.2 µM), hits mostly inhibitors; actives 12% (n = 420,000); also: nearly all actives have a fitted effect of over 55% in size
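Chicken DT40 Tdp1-/- cells stably complemented with human TDP1 were seeded at 400 cells/well in medium containing 20 nM camptothecin, exposed to pin-transferred compounds, and grown at 37 °C for at least 48 hr. Viability was read as ATP luminescence.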
IL1B secr inh = inhibitors of inflammasome signaling (IL-1 beta secretion). THP-1 LPS/ATP IL-1B secretion, AlphaLISA, 16 h; active compounds read low. activity change, % at 57.5 µM. actives 4.7% (n = 360,000). AID 743279; in the data active = activity change below about -50%; inconclusive = mostly about -30% to -49%
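THP-1 cells pretreated 1 hr with compounds (up to 57.5 uM final), then stimulated with LPS (250 ng/mL final) plus ATP (1.25 mM final); secreted IL-1B measured by AlphaLISA after 16 hr, decreased signal indicating inhibition.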
HepG2 tox = counter-screen for TGF-b inhibitors: cytotoxicity in HepG2 cells | HepG2 CAGA-GFP viability, ATP luminescence, 18 h | Potency, µM (series often up to 46.1 µM), most hits filed as cytotoxic | actives 0.76% (n = 410,000)
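HepG2 CAGA-GFP cells (1000/well, DMEM with 1% FBS) received compound, then TGF-beta at 500 pg/mL final, and were incubated 18 hours at 37 degrees C. Viability was read by CellTiter-Glo luminescence. Media-only wells were set as complete cell-killing and DMSO as no toxicity.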
S-ASM inh = inhibitors of human secretory acid sphingomyelinase | P17405 | placental ASM, HMU-PC fluorogenic substrate, 60 min | Potency, µM (top dose mostly 57.5 µM), hits mostly inhibitors | actives 0.006% (n = 340,000) | AID 504937
Target sequence (P17405 47-631 limits assumed): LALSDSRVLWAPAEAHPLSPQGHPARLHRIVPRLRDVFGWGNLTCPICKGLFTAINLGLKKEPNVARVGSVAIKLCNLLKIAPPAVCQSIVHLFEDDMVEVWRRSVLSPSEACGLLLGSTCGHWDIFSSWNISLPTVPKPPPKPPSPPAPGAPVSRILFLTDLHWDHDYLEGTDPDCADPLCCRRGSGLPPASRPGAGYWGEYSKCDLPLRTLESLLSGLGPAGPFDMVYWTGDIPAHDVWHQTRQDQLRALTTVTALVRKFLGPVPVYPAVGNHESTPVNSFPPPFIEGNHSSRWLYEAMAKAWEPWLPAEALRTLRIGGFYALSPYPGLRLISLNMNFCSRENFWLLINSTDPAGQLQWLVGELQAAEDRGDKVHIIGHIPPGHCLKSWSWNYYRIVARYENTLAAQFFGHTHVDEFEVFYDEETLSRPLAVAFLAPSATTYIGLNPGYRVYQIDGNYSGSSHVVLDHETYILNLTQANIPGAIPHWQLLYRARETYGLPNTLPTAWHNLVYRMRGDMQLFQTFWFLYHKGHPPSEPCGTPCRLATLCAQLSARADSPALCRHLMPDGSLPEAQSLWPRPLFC
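Human placenta-derived ASM preincubated with compound 10 min at room temperature, then reacted with 9 uM (final) fluorogenic HMU-PC substrate for 60 min at 37 C. Stop solution raises pH to 10; fluorescence read at Ex 386/Em 447 nm.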
Hits are given with their value; - = inactive; ? = inconclusive; . = no result shown. This is a sample that favours compounds with a hit; in the whole collection about 19% have one here. Unless noted, calls follow the shape of the dose curve; as a rule, active = well fitted curve in the direction sought with a large enough effect; inconclusive = small, poorly fitted or top-dose-only effect, or another doubt; inactive = no such curve, though single readings can be large; an effect the other way counts as inactive or inconclusive.

SMILES	DT40 TDP1 no CPT	TGFb inhibitor	TDP1 cell CPT	IL1B secr inh	HepG2 tox	S-ASM inh
COc1cccc(-c2nn(C)c3sc(C(=O)N4CCN(c5cccc(C)c5)C(C)C4)cc23)c1 (stereo unspecified)	23µM	-	21µM	.	-	.
COC(=O)CN1C(=O)C(O)(CC(=O)c2ccccc2)c2ccccc21 (stereo unspecified)	?	-	?	-	-	-
COc1ccccc1NC(=O)c1ccc(-c2nc(COc3ccc(C)cc3)c(C)o2)cc1	18µM	-	21µM	.	-	.
CCOc1ccc(N(CC(=O)NCCSc2ccccn2)S(=O)(=O)c2ccc(Cl)cc2)cc1	?	-	?	-	-	-
CCN(CC)c1ccc(NC(=O)c2ccco2)cc1	-	-	-	-	-	-
NC(=O)NC(=O)C(c1ccccc1)N1CCN(S(=O)(=O)c2ccc(Br)s2)CC1 (stereo unspecified)	?	-	?	-	-	-
Fc1ccc(Cn2c(-c3cccc(Br)c3)nc3ccccc32)cc1	18.4µM	?	?	.	-	.
Cc1ccc(C2=NNC(=Nc3ccc(F)cc3)SC2)cc1	?	-	?	-74	-	-
Fc1ccc(C2=CC(c3ccc(Br)o3)n3ncnc3N2)cc1 (stereo unspecified)	?	-	?	-	-	-
O=C(NC1CCCCCC1)C1CCN(C(=O)c2ccc(Br)cc2)CC1	15µM	-	21µM	-	-	-
CC(C)(C)c1ccc(C(=O)C[n+]2cc(Br)cc(Br)c2)cc1	?	-	?	.	-	.
CC(C)C(Cl)=NOC(=O)Nc1ccc(F)cc1	2.31µM	-	1.46µM	-99.6	20µM	-
CCOC(=O)c1c(CN2CCCCC2C)oc2ccc(OC)cc12 (stereo unspecified)	?	-	20.6µM	-	-	-
C#CCNC(=O)C1=C[C@H](c2cn(C(C)=O)c3ccccc23)[C@@H](CCCO)[C@H](OCC)O1	-	-	-	-	-	-
OC[C@@H]1CN(Cc2ccccc2)C[C@H](n2cnc3c(NCc4ccc(F)cc4)ncnc32)O1	?	?	?	-	-	.
CCCN(CCC)c1nc(NC2CCN(C(=O)OCC)CC2)nc(OC)n1	20.6µM	?	16.4µM	-	-	-
O=C(c1csnn1)N1CCC2(CCCN(Cc3ccccc3)C2)CC1	-	.	-	.	.	.
COCc1cc(=O)oc2cc(NC(=O)c3ccc(C(C)(C)C)cc3)ccc12	15µM	-	9.2µM	-	-	-
CCc1ccc(C2CC(c3cccc(Cl)c3)n3nc(N)nc3N2)cc1 (stereo unspecified)	15µM	-	15µM	.	-	-
CCCCn1cc(S(=O)(=O)c2cc(C)ccc2C)c(=O)c2cc(F)c(F)cc21	?	-	?	.	-	.
Cc1nc2nc(C)c(NS(=O)(=O)c3ccc(Cl)cc3)c(=O)n2[nH]1	-	-	-	-	-	-
CSc1ncccc1C(=O)Nc1ccc(S(=O)(=O)NC2=NCCCCC2)cc1	-	-	-	-	-	-
COC(=O)Nc1ccc(S(=O)(=O)N2CCC(Cc3ccccc3)CC2)cc1	20.6µM	?	?	?	-	-
CC(Nc1ccc(Br)cc1)C(=O)Nc1cccc(S(=O)(=O)N2CCOCC2)c1 (stereo unspecified)	?	?	?	-	-	-
COc1ccc(CCNC(=O)c2cc(S(=O)(=O)N3CCCCC3)c[nH]2)cc1OC	-	-	-	-	-	-
COc1cccc(NC(=O)c2ccc3c(c2)C(=O)N(CC2CCCO2)C3=O)c1 (stereo unspecified)	-	-	-	-	-	-
